Compound activity (PubChem BioAssay)
TRPV1 PAM: human TRPV1 potentiation | potentiation, % at 8.33 µM | 320,000 compounds, 0.02% hits | TRPV1-expressing cells, Fluo-8 calcium influx, capsaicin EC20 potentiation | Q8NER1; in the data active = potentiation above about 80%; inconclusive = between about 30% and that limit; note: 0% is about no effect
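TRPV1-expressing cells were cultured overnight at 35.5C and loaded with Fluo-8 calcium dye for 40 to 90 min at room temperature. After a 10 s baseline, compound was added and calcium influx was read kinetically for 3 min (ex 480/em 520 nm).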
RXFP1 antagonist: RXFP1 (human) relaxin receptor antagonism; Q9HBX9; HEK293-RXFP1, relaxin-stimulated cAMP HTRF, 30 min; active compounds read low; activity change, negative = inhibition, % at 57.5 µM; 350,000 compounds, 0.59% hits; AID 1259400;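 active = activity change of -60% or lower, but not beyond a set lower limit; inconclusive = change between -60% and -40%, or beyond the set limit; inactive = change above -40%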; note: % is set by controls: 0 for no effect and ±100 for the full control effect
gsp agonist: gsp mutant agonism; gsp mutant cells, cAMP HTRF, 30 min; Potency, µM (series often up to 76.9 µM), for the others: at the top dose activation (cAMP increase), most hits filed as activators; 340,000 compounds, 0.13% hits; AID 624287; active = well fitted activation curve with a large enough effect; inconclusive = small, poorly fitted or top-dose-only effect, or another doubt; inactive = no such curve, though single readings can be large or run the other way; cell line not stated here;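 note: phosphodiesterase inhibitor Ro 20-1724 added with compounds to block cAMP breakdown; potency is the fitted concentration of half-maximal effect; nearly all actives have a fitted effect of over 60% in size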
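Cells in DMEM/10% FBS with G418 were pretreated with compounds in DMSO plus […] (300 uM stock) for 30 min at 37C. cAMP was measured by HTRF (cAMP-d2 plus anti-cAMP antibody-K) after 30 min at room temperature.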
TRPV1 agonist: agonists of human vanilloid receptor 1 (TRPV1) | activation, % at 8.33 µM | TRPV1-expressing cells, Fluo-8 calcium influx, agonist mode | 320,000 compounds, 0.19% hits | Q8NER1; in the data active = activation above about 80%; inconclusive = between about 30% and that limit; note: 0% is about no effect
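Cells expressing TRPV1 were dye-loaded with Fluo-8 and read kinetically: 10 s baseline, 3 min after compound (agonist portion), then 2 min after EC20 capsaicin (allosteric enhancer portion). Calcium-bound dye fluorescence at 480/520 nm.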
gsp antag: antagonists of gsp mutant (McCune-Albright syndrome); AID 624288; gsp-mutant cells, cAMP HTRF, 30 min; 340,000 compounds, 0.4% hits; Potency, µM (highest dose often 76.9 µM), for the others: at the top dose activity change, negative = inhibition, actives largely listed as inhibitors; calls by dose curve; cell line not stated here;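 note: intracellular cAMP measured with PDE inhibitor Ro 20-1724 present during compound exposure; potency is the fitted concentration of half-maximal effect; % is set by controls: 0 for no effect and ±100 for the full control effect; nearly all actives have a fitted effect of over 65% in size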
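HTRF cAMP read-out (cAMP-d2 plus anti-cAMP antibody-K in lysis buffer, 30 min RT). Before lysis, cells are exposed to compounds with […] for 30 min at 37C in DPBS containing Ca/Mg, BSA and Tween 20.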
RXFP1 ag: RXFP1 (human) receptor agonism | Q9HBX9 | HEK293T-RXFP1 cAMP TR-FRET, 30 min; response scale: percent of porcine relaxin response, buffer zero | Potency, µM (doses to about 57.5 µM), for inactives: top-dose activation, actives largely listed as activators | 370,000 compounds, 0.3% hits; active = well fitted activation curve with a large enough effect; inconclusive = small, poorly fitted or top-dose-only effect; note: potency is the fitted concentration of half-maximal effect; % is set by controls: 0 for no effect and ±100 for the full control effect; nearly all actives have a fitted effect of over 60% in size
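HEK293 cells stably expressing RXFP1, treated 30 min at 37C with compounds plus PDE4 inhibitor Ro 20174; cAMP measured by HTRF TR-FRET. Normalized to buffer and 29 nM porcine relaxin; EC50 by Hill fit.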
The depositor's hits bear a star; ? = inconclusive; nt = no result shown; [ ] = another dose, or the depositor's remark. Hits are enriched below; roughly 1.1% of the tested compounds scored in any of these assays.

SMILES | TRPV1 PAM | RXFP1 antagonist | gsp agonist | TRPV1 agonist | gsp antag | RXFP1 ag
CC(NC(=O)c1cc(COc2ccc3ncccc3c2)on1)c1ccc(F)cc1 (stereo not given) | -10.1 | -12.0 | -6.5% | 19.2 | 28.2µM* | 0.3%
CC1(C)Cc2ccccc2-c2nnc(SCc3ccccc3)n21 | -12.4 | -24.6 | -61.5% | ? | -19.0% | 0.1%
COc1cccc(C(=O)COc2ccc3c(C)c(Cc4ccccc4)c(=O)oc3c2)c1 | -1.3 | 6.5 | -0.1%[15.4 µM] | 0.2 | 11.6% | -0.3%
COc1ccc(NC(=O)Cn2nnc(C(=O)NCc3ccccc3Cl)c2N)cc1Cl | nt | 4.3 | nt | nt | nt | -1.1%
CC1(C)Cc2ccccc2-c2nnc(SCC(=O)N3CCN(c4ccccc4)CC3)n21 | ? | -0.4 | 18.5% | 0.4 | 35.5µM* | 4.7%
Cn1c(=O)c(C(=O)NNC(=O)c2ccccc2Cl)c(O)c2ccccc21 | 11.5 | -66.1* | -25.1% | 0.7 | -17.3% | 2.4%
CCOC(=O)C(C)Sc1ccc2nnc(-c3ccc(F)cc3)n2n1 (stereo not given) | -28.3 | -5.8 | 20.6% | ? | -9.0% | 7.9%
CCCCN(C(=O)COC(=O)C1(c2ccccc2)CC1)c1c(N)n(CCC)c(=O)[nH]c1=O | nt | -5.1 | -22.3% | nt | nt | nt
CCOC(=O)c1nc(C)sc1-c1ccnn1S(=O)(=O)c1ccc(C)cc1 | -29.2 | -8.8 | -9.5%[15.4 µM] | 22.6 | -4.7% | -0.3%
CC(=O)c1cccc(NC(=O)c2ccc3c(c2)CCCC3)c1 | -0.6 | 8.5 | -28.2% | 87.0* | -29.1% | 0.6%
O=C(CCCCCn1c(=S)[nH]c2ccc(N3CCOCC3)cc2c1=O)NCc1ccccc1Cl | 4.0 | -103.9* | -0.8%[15.4 µM] | 1.7 | ? | ?
COc1ccc(S(=O)(=O)c2cnc3ccc(Cl)cc3c2N2CCCCC2C)cc1 (stereo not given) | nt | -20.3 | nt | nt | nt | 19.2%
CN1CCN(CCOC2Cc3ccccc3Sc3ccc(Cl)cc32)CC1 (stereo not given) | 7.7 | -70.1* | 2.8% | 3.3 | -0.9% | -0.5%
O=C(c1cc(-c2ccc(Br)cc2)on1)N1CCOCC1 | -17.2 | 5.2 | 9.7%[15.4 µM] | 99.2* | -2.9% | -0.2%
COc1ccc(S(=O)(=O)N(C)C)cc1NC(=O)CSc1nncs1 | -6.3 | 8.2 | 43.5%[15.4 µM] | -4.2 | 18.7% | 17.8µM*
CCCN1CCN(C(=O)c2ccccc2-c2nc3ccccc3s2)CC1 | -7.5 | 0.0 | -9.3%[15.4 µM] | 7.5 | 11.2µM* | 1.3%
CC(CC1c2ccccc2CCc2ccccc21)CN(C)C (stereo not given) | nt | -26.9 | nt | nt | nt | nt
S=c1[nH]cc(-c2ccccc2)n1-c1cccc(Cl)c1 | ? | -20.0 | -21.1% | -1.9 | -4.7% | 3.6%
O=[N+]([O-])c1cc(CN2CCOCC2)c2cccnc2c1O | -23.8 | -102.1* | -3.1%[15.4 µM] | 9.3 | -20.0% | 0.1%
CC(C)CN(C(=O)CSc1ncnc2ccccc12)C1CCS(=O)(=O)C1 (stereo not given) | 1.2 | 3.1 | -3.9% | 2.2 | -14.4% | 6.4%
CCCNC(=O)c1nnsc1S(=O)(=O)c1ccc(Cl)cc1 | 14.8 | -63.2* | 7.2%[15.4 µM] | 2.1 | 10.7% | -2.5%
CC(C)Oc1ccc(C(CCN)C2CCCCC2)cc1 (stereo not given) | 14.1 | -75.2* | -0.3% | 4.7 | 13.3% | 0.4%
COCCCN1C(=O)C(O)=C(C(=O)c2ccco2)C1c1ccccc1 (stereo not given) | -3.4 | 31.0 | ? | 2.4 | 16.7% | ?
O=C(O)CC1S/C(=N/N=C2CCCCC2)N(c2ccccc2)C1=O (stereo not given) | -16.0 | nt | 5.8% | 2.9 | 9.6% | -6.0%
CCc1[nH]nc(C(=O)N2CCCC(CCC(=O)N3CCN(c4ccccn4)CC3)C2)c1C (stereo not given) | ? | -5.7 | 12.8%[15.4 µM] | 0.2 | nt | -0.3%
COc1ccccc1NC(=O)c1cccc(N2C(=O)C3C4C=CC(C4)C3C2=O)c1 (stereo not given) | -11.1 | -77.0* | ? | 1.8 | -11.6% | -4.8%
COc1ccc(CCNC(=O)c2cc(S(=O)(=O)N3CCCC(C)C3)cn2C)cc1OC (stereo not given) | nt | nt | nt | nt | nt | 5.4%
